According to the supplement of paper PMC12340641:
Structures can show the parent of a compound that is named as a salt.

These compounds were tested on HEK293FT dCK*-IKZF1 (assay: relative growth recovery (pomalidomide 10 uM = 100%, DMSO = 0%); higher = more growth rescue (IKZF1 fusion degradation)). Details: compound concentration: 5 uM; AraC concentration: 0.3 uM; overnight pretreatment + 4 days AraC.
Procedure, shortened: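 On day 5, whole-well imaging was used to count Hoechst 33342-stained nuclei of HEK293FT cells stably carrying a deoxycytidine kinase–IKZF1 fusion. These cells had received 5 μM compound 2 h after seeding, followed after overnight at 37 °C by a nucleoside suicide substrate at 0.3 μM plus medium for 4 days. Growth recovery was normalised on each plate against a reference degrader and vehicle, which defined 100% and 0%, and values are duplicate means from separate days.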
`CCCCOc1ccc(-c2cncc(C(=O)NCc3cccnc3N3CCOCC3)c2)cc1Cl` showed a relative growth recovery of 4.37%.
`Clc1cccc(Cl)c1CSc1nnc(-c2cnccn2)s1` [yoda-1] gave a relative growth recovery of -4.05%.
With `Cc1cc(C2CCCCC2)n(O)c(=O)c1` [Ciclopirox] the relative growth recovery was -11.9%.
With `CC(C)(C)c1ccc(C(O)CCCN2CCC(C(O)(c3ccccc3)c3ccccc3)CC2)cc1` (stereo not drawn) the relative growth recovery was -1.42%.
`O=C1NCN(c2ccccc2)C12CCN(CCCC(c1ccc(F)cc1)c1ccc(F)cc1)CC2` [Fluspirilene] showed a relative growth recovery of -0.815%.
`CCCCCCCCCCCCCCCC[N+](C)(C)CCN(Cc1ccc(OC)cc1)c1ncccn1` [thonzonium bromide] was tested, and the relative growth recovery was -10.3%.
Compound `COC(=O)Nc1nc2ccc(S(=O)c3ccccc3)cc2[nH]1` (stereo not drawn) has a relative growth recovery of -3.6%.
`O=C(Nc1ccc2[nH]ccc2c1)c1ccccc1` was tested, and the relative growth recovery was -0.01%.
`COC1CCN(c2cccc(-c3cc(NC(C)=O)nc(-n4nc(C)cc4C)n3)n2)CC1` showed a relative growth recovery of -1.86%.
`CC1(C)C(=O)N=C2C1=C(O)C(=O)c1ccccc12` was tested, and the relative growth recovery was -12.4%.
`CC[C@]1(O)C[C@H]2CN(CCc3c([nH]c4ccccc34)[C@@](C(=O)OC)(c3cc4c(cc3OC)N(C)[C@H]3[C@@](O)(C(N)=O)[C@H](O)[C@]5(CC)C=CCN6CC[C@]43[C@@H]65)C2)C1` [Vindesine Sulfate] gave a relative growth recovery of -11.6%.
Work on `COC(=O)C1=C(C)NC(C)=C(C(=O)OCC(C)C)C1c1ccccc1[N+](=O)[O-]` (stereo not drawn) [Nisoldipine] yielded a relative growth recovery of -3.19%.
Work on `CCC(C)c1ccc(NC(=O)Cn2cnc3c2c(=O)n(C)c(=O)n3C)cc1` (stereo not drawn) yielded a relative growth recovery of 1.29%.
